Source: PubChem BioAssay AID1214 (Sanford-Burnham Center for Chemical Genomics, 2008)
In all, about 190,000 compounds went through this assay and about 10 (0.005%) were called active.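 The calls were made as follows: active = activation factor of 2 or more at 20 µM, relative to plate controls; inactive = the rest.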 The list is a sample of the results.

The compounds below were run against Mannose-6-phosphate isomerase (Homo sapiens) (UniProt P34949) (assay: activators of human PMI, primary screen, biochemical, fluorescence intensity, near-Km mannose 6-phosphate (AID 1214)). Conditions: purified human PMI, coupled resazurin fluorescence, 20 min; at 20 µM; stronger effect = higher value; 1 = vehicle control, 0 substrate-free wells.
Sequence of Mannose-6-phosphate isomerase (Homo sapiens) (P34949 whole entry, looked up): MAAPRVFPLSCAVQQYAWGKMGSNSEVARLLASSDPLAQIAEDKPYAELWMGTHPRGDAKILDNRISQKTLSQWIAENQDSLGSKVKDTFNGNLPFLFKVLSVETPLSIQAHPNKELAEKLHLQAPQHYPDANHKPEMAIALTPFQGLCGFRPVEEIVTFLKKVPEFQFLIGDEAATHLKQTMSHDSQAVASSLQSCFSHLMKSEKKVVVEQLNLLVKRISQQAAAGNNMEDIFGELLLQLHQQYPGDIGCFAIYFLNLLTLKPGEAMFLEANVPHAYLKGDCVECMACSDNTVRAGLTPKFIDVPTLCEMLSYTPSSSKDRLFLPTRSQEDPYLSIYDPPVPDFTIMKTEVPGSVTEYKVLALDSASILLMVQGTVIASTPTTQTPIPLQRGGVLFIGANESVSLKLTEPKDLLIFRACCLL

Activation factor, inactive:
CC(C)CCN1CCN(C/C=C/c2ccco2)CC1CCO (configuration not stated) 0.8
CCOC(=O)c1ccc(NNC(C)=O)c([N+](=O)[O-])c1 0.9
CC(=O)c1ccc(NC(=S)N(Cc2ccccc2)C(C)C2CC2)cc1 (configuration not stated) 0.8
O=C(CN1CCCC1)N1CCN(c2ccccc2)CC1 0.8
O=C(CC1C(=O)NCCN1Cc1ccc(-c2ccccc2)cc1)NCc1ccncc1 (configuration not stated) 1
CCOc1ccc(-n2c(SCC(=O)NC3CCS(=O)(=O)C3)nnc2-c2cccnc2)cc1 (configuration not stated) 1
O=C(Nc1ccc(N2CCOCC2)cc1)c1ccc2c(c1)OCO2 0.9
CCC1CCCCN1C(=O)CSc1nc(C)cc(C)n1 (configuration not stated) 1
CCCOC(=O)c1ccc(N2C(=O)c3ccccc3C2=O)cc1 1
O=C(CSc1ccc([N+](=O)[O-])cn1)Nc1ccc(N2CCOCC2)c(Cl)c1 1
COc1ccc(-c2cc(C(=O)NCCCn3ccnc3)no2)cc1 1
Cc1cccc(C)c1NC(=S)N(Cc1cccnc1)Cc1ccccc1Cl 0.9
COc1ccc(/C=C/CN2CCCC(C(=O)c3cc(F)ccc3F)C2)cc1 (configuration not stated) 1
O=c1c2sccc2nc(SCc2cc(=O)n3ccccc3n2)n1-c1ccc(Br)cc1 0.9
O=C1CS(=O)CN1c1ccc(Oc2ccccc2)cc1 (configuration not stated) 1
CC(=C/c1ccccc1)/C=N/NC(=O)c1cc(C)oc1C 0.9
CN1C(=O)C(CC(=O)Nc2ccccc2)S/C1=N/c1nccs1 (configuration not stated) 1
CC(/C=C/C1(O)C(C)CC(=O)CC1(C)C)OC1OC(CO)C(O)C(O)C1O (configuration not stated) 0.9
CCN(C(=O)COC(=O)c1ccc(COc2ccc3c(C)cc(=O)oc3c2)cc1)C1CCS(=O)(=O)C1 (configuration not stated) 1
CCOC(=O)c1cc2c(=O)n3ccccc3nc2n(CC(C)C)c1=NC(=O)c1c(-c2c(F)cccc2Cl)noc1C 1
CCOc1ccc2nc(NCCNC(=O)C(C)(C)C)c(C)cc2c1 1
Cc1cccc(N(C(=O)Cc2cccs2)C(C(=O)NCc2ccco2)c2ccncc2)c1 (configuration not stated) 0.9
COc1ccc(Cl)cc1NC(=O)NC(C)C(C)(C)C (configuration not stated) 0.9
CC(C)CCN1CCN(Cc2cn[nH]c2C2CCCCC2)CC1CCO (configuration not stated) 1
Cc1cccc(NC(=O)/C=C/c2ccc3c(c2)OCO3)n1 0.9
CC1=CC(=C(C#N)c2nc3ccccc3s2)C=C(C)N1c1ccc(F)cc1F 0.7
COc1cccc(/C=C/C(=O)Nc2ccc3c(c2)OCCO3)c1 1.1
Cc1c(NC(=S)NCc2ccc(F)cc2)cccc1[N+](=O)[O-] 0.8
Cc1ccc(-c2nn(-c3ccccc3)cc2/C=C/C(=O)Nc2cccc(S(N)(=O)=O)c2)cc1 0.9
COc1ccc(NC(=S)N2CCCC(CO)C2)c(OC)c1 (configuration not stated) 1
COC(=O)c1c(C(=O)OC)c(-c2cccc(C)c2)n2c1CS(=O)C2 (configuration not stated) 0.9
CCOC(=O)C1(O)CC(C)=NN1C(=O)c1cccc(Br)c1 (configuration not stated) 1.1
Cc1ccc(-n2cc(CN(C)Cc3nccn3C)c(-c3cccc(C)c3)n2)cc1 0.8
O=C(CCNC(=O)c1ccc([N+](=O)[O-])cc1)Nc1ccccc1N1CCOCC1 1
CCCC(O)(CCC)C(=O)NN(C(=O)CCl)c1cccc(C)c1 1.1
COC(=O)c1cc(NC(=O)CN2CCN(C(C)=O)CC2)cc(C(=O)OC)c1 0.9
C/C(N)=C(/C#N)C(=O)COC(=O)CNS(=O)(=O)c1ccc(C)cc1 1
CCNC(=O)CC1C(=O)N(c2ccc(F)cc2)C(=O)N1CCc1sccc1C (configuration not stated) 1.1
CCOc1ccc(C(C)=O)cc1CSc1nnc(-c2ccncc2)n1CCOC 1.1
CCOCCCNCc1ccc(OCc2ccc(F)cc2)c(OC)c1 0.9
CCCCc1nnc(NC(=O)CSc2nc(N)cc(=O)[nH]2)s1 0.8
O=C(NCCN1C(=O)S/C(=C\c2cccnc2)C1=O)c1cccc(OC(F)F)c1 0.9
O=C1/C(=C\c2cccnc2)CN(Cc2ccccc2)C/C1=C\c1cccnc1 0.9
Cc1nnc(SC(C(=O)Nc2cc(Cl)cc(Cl)c2)c2ccccc2)[nH]c1=O (configuration not stated) 1
CC(C)CC(=O)NC(=S)NNC(=O)c1cccc([N+](=O)[O-])c1 0.9
CC1CCCCN1C(=S)NCc1ccccc1 (configuration not stated) 0.9
CN(C)S(=O)(=O)c1ccc(NC(=O)N2CCOCC2)cc1 1
Cc1cc(C(=O)COC(=O)CNC(=O)c2ccc(F)cc2)c(C)n1Cc1ccco1 0.9
Cc1ccc2nc(-c3cccnc3)c(NC3CCCC3)n2c1 0.9
CC(C)[C@H](NC(=O)c1ccc(F)cc1)C(=O)OCC(=O)NC(=O)c1cccn1C 0.9
CCOC(=O)C1=C(C)OC(N)=C(C#N)C1c1cncc(-c2ccc(F)cc2)c1 (configuration not stated) 1.1
CCC(C)NC(=O)c1nn(C)c(=O)c2ccccc12 (configuration not stated) 1.1
O=C(CN1C(=O)CC(c2ccccc2)S(=O)(=O)c2ccccc21)NC1CCCC1 (configuration not stated) 1.1
N#Cc1ccc(CSc2nnc3ccccn23)cc1 1
Cc1ccnc(SCC(N)=O)n1 1.1
CCC(C)(C)C1CCC(=NNC(=O)c2ccc(Br)o2)CC1 (configuration not stated) 1
CCOC(=O)/C(=N\Nc1ccccc1[N+](=O)[O-])c1csc(Nc2ccccc2)n1 0.9
COC(=O)C(C)N=Cc1ccccc1 (configuration not stated) 0.9
Cc1onc(C(=O)NN)c1C(=O)N1CCN(C(c2ccccc2)c2ccccc2)CC1 0.9
CCOCCCNC(=O)C(NC(=O)Cc1c[nH]c2ccccc12)c1ccc(OC)cc1 (configuration not stated) 0.9
CC/C(O)=C1\C(=O)CC(C)(C)CC1=NCCc1nc2ccccc2[nH]1 1.1
N#Cc1ccccc1NC(=O)c1cccc(COc2ccc(Cl)cc2Cl)c1 0.9
CCCCc1ccc(NC(=S)NCCCN2CCOCC2)cc1 1
COc1cc(CNCCN(C)C)ccc1OCc1c(F)cccc1Cl 1
O=C(CCNC(=O)Cn1ccc2ccccc2c1=O)NCCC1=CCCCC1 1
Cn1c(=O)c2cc(S(=O)(=O)NCCC(=O)Nc3ccc(F)cc3F)ccc2n(C)c1=O 1
Cc1cccc(C)c1NC(=O)C1(N(C(=O)c2ccccn2)c2ccc(O)cc2)CCCCC1 0.9
Cc1ccc(CN2CCN(Cc3ccccc3-c3ccco3)CC2CCO)o1 (configuration not stated) 0.9
CCOCCCNC(=O)C(NC(=O)c1ccccc1O)c1ccccc1 (configuration not stated) 1.1
O=C(Cc1ccccc1)NNC1CC(=O)N(c2ccc(Br)cc2)C1=O (configuration not stated) 0.9
Cc1ccc(-c2ccc(/C=C(\C#N)C(N)=S)o2)c([N+](=O)[O-])c1 1
Cn1cc(C(=O)NCc2ccccc2F)cn1 1
OC1CSc2nc3ccccc3n2C1 (configuration not stated) 0.9
CCN(C(=O)COC(=O)c1cc(NS(=O)(=O)c2ccc(Cl)c([N+](=O)[O-])c2)ccc1O)C1CCCCC1 0.8
COCCCNC(=O)C1CCC(CNS(=O)(=O)c2ccc(OC)cc2)CC1 (configuration not stated) 1
COc1ccc(N2CCN(C(C)=C3C(=O)c4ccccc4C3=O)CC2)cc1 0.9
COc1ccc(OC)c(-n2c(=S)[nH]c3cc(C(=O)N4CCCCC4)ccc3c2=O)c1 1
Cn1c(CNC(=O)c2ccccc2F)nnc1SCc1ccc(F)cc1 1.2
COc1ccc2c(c1)c(=O)c(C(=O)c1ccc(Cl)cc1)cn2CC(=O)Nc1ccc(F)cc1 1
CC(C)NC(=S)Nc1cccc2cnccc12 1
O=C(N/N=C/c1ccc(Cl)cc1)c1nc2ccc([N+](=O)[O-])cc2c(=O)[nH]1 1
CCCNC(=O)OC[C@H]1O[C@H](CCO/N=C/[C@@H](NS(=O)(=O)c2ccc(C)cc2)[C@H](C)/C=C/CC(=O)OC)C=C[C@@H]1Oc1ccc(OC)cc1 0.9
O=C(Nc1nnc(SCc2ccccc2Cl)s1)c1cccc([N+](=O)[O-])c1 0.9
CSc1ccc(CNCCN2CCOCC2)cc1 1.1
CC(C)(C)NC(=O)NC(=O)COC(=O)Cc1c(F)cccc1Cl 1.2
CCCCCC1CCC(c2nnc(SCC(C)=O)o2)CC1 (configuration not stated) 1
Cc1ccccc1OCCC(=O)OCC(=O)NC(C)c1ccccc1 (configuration not stated) 1
O=C(CSc1cccc[n+]1[O-])c1ccc(-c2ccccc2)cc1 1.2
Cc1cc([N+](=O)[O-])nn1CC(=O)Nc1ccc(Cc2ccncc2)cc1 1
COCCNC(=O)C(OC(=O)c1cccs1)c1ccc(F)cc1 (configuration not stated) 1
Cc1ccc(S(=O)(=O)N2CCN(CC(=O)N/N=C/c3ccc(Br)s3)CC2)cc1 0.9
CN(CC(=O)NCCc1ccccn1)S(=O)(=O)c1ccc(Cl)cc1 0.9
CC1=C(C(=O)Nc2cc(C)ccn2)C(c2cnn(C)c2)C2=C(CC(c3ccccc3)CC2=O)N1 (configuration not stated) 1
O=C(Nc1ccc(CSc2ccccc2)cc1)c1ccc(CN2CCOCC2)cc1 1.1
COc1ccc(Cl)cc1NC(=O)C(C)N1CCc2ccccc21 (configuration not stated) 1.1
Cc1ccn(CC(=O)N2N=C(C(F)F)CC2(O)C(F)F)n1 (configuration not stated) 1.1
N#Cc1c(C(F)(F)F)cc(-c2ccc(Cl)cc2)nc1SCC(=O)O 1
